Consider one compound from PubChem BioAssay (EPA / NIEHS).

For assay [1], the target named is Estrogen receptor beta (Homo sapiens) (UniProt Q92731). Kind of assay: ATG_hERb_XSP2: Attagene TRANS-FACTORIAL Multi-Species (XSP2) HepG2 Assay for human Estrogen Receptor (ERb) (AID 2283813).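 Note: actives raise reporter mRNA above DMSO so AC50 reflects agonist induction.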 Put shortly: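 HepG2 cells transiently transfected with GAL4-UAS reporter units and chimeric human ERb-Gal4, 24 h exposure. Reporter mRNA quantified by RT-PCR with FAM labelling, HpaI digestion and capillary electrophoresis; gain of signal versus DMSO.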

Assay [2] concerns the target GAL4 Transcription Factor (Internal Marker), GAL4 (gene 855828) (UniProt P04386). Kind of assay: ATG_GAL4_XSP2: Attagene TRANS-FACTORIAL Multi-Species (XSP2) HepG2 Assay for GAL4 Transcription Factor (Internal Marker) (AID 2283814).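 Note: GAL4 reporter mRNA background control in MRTU transfected cells not a receptor target.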 The procedure, abridged:
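HepG2 cells transiently transfected with GAL4-UAS reporter units, stimulated with 3 nM 6-alpha-fluorotestosterone plus 1.5 nM norgestrel, dosed 24 h. Reporter mRNA by RT-PCR/capillary electrophoresis; gain-of-signal fit versus DMSO, background control.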

In assay [3] the target is chicken Estrogen Receptor (ERa), ESR1 (gene 396099) (UniProt P06212). Put plainly: ATG_chERa_XSP2: Attagene TRANS-FACTORIAL Multi-Species (XSP2) HepG2 Assay for chicken Estrogen Receptor (ERa) (AID 2283817).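 Note: actives raise reporter signal above DMSO so AC50 reflects ER activation.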 Put shortly: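 Transiently transfected HepG2 cells expressing chimeric chicken ERa-GAL4 reporter units, dosed 24 h with 3 nM 6-alpha-fluorotestosterone and 1.5 nM norgestrel present. Reporter mRNA measured by RT-PCR and capillary electrophoresis; gain-of-signal fitted relative to DMSO.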

Assay [4] has as its system zebrafish Estrogen Receptor (ER2a), gene 317734. Put plainly: ATG_zfER2a_XSP2: Attagene TRANS-FACTORIAL Multi-Species (XSP2) HepG2 Assay for zebrafish Estrogen Receptor (ER2a) (AID 2283818).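 Note: hits raise reporter mRNA so AC50 reflects activation of zebrafish ER2a.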 The procedure, abridged: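 HepG2 cells transiently transfected with GAL4-UAS reporter units and chimeric zebrafish ER2a-Gal4, exposed 24 h; medium contains 3 nM 6-alpha-fluorotestosterone and 1.5 nM norgestrel. Reporter mRNA quantified by RT-PCR, HpaI digestion, capillary electrophoresis; gain versus DMSO.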

The test system of assay [5] is frog Estrogen Receptor (ER), gene 398734. Kind of assay: ATG_frER1_XSP2: Attagene TRANS-FACTORIAL Multi-Species (XSP2) HepG2 Assay for frog Estrogen Receptor (ER) (AID 2283821).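 Note: hits raise reporter mRNA above DMSO baseline so potency means agonist or activator.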 The procedure: ATG_XSP2_multi-species_TRANS is a cell-based, multiplexed assay created by modifying the existing Attagene TRANS-FACTORIAL system to include a panel of nuclear receptors from some or all the following species: human (Homo sapiens), mouse (Mus musculus), frog (Xenopus laevis), zebrafish (Danio rerio), chicken (Gallus gallus), and turtle (Chrysemys picta). The ECOTOX-FACTORIAL format uses HepG2, a human liver cell line, with measurements taken at 24 hours after chemical dosing in a 24-well plate. Xsp2 included 3 nM 6-alpha-fluorotestosterone and 1.5 nM norgestrel to stimulate the androgen receptor.ATG_frER1_XSP2 is one of 29 assay components measured or calculated from the ATG_XSP2_multi-species_TRANS assay. It is designed to make measurements of mRNA induction, a form of inducible reporter, as detected with fluorescence intensity signals by Reverse transcription polymerase chain reaction (RT-PCR) and Capillary electrophoresis technology.The assay endpoint ATG_frER1_XSP2 was analyzed in the positive analysis fitting direction relative to DMSO as the negative control and baseline of activity. […] Furthermore, this assay endpoint can be referred to as a primary readout, because this assay has produced multiple assay endpoints where this one serves a reporter gene function. […]

In assay [6] the test system is zebrafish Estrogen Receptor (ER2b), gene 317733. Kind of assay: ATG_zfER2b_XSP2: Attagene TRANS-FACTORIAL Multi-Species (XSP2) HepG2 Assay for zebrafish Estrogen Receptor (ER2b) (AID 2283823).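 Note: fitted upward as reporter gain over DMSO so potency reflects activation.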 The procedure, abridged: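 HepG2 human liver cells transiently transfected with multiplexed GAL4-UAS reporter units expressing chimeric NR-Gal4 proteins; compounds dosed for 24 h. Reporter mRNA quantified by RT-PCR, 6-FAM labelling and capillary electrophoresis; gain-of-signal fitted against DMSO baseline.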

Assay [7] concerns frog Estrogen Receptor (ER2), gene 100174814. Kind of assay: ATG_frER2_XSP2: Attagene TRANS-FACTORIAL Multi-Species (XSP2) HepG2 Assay for frog Estrogen Receptor (ER2) (AID 2283828). The procedure, abridged: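 HepG2 cells transiently transfected with multiplexed GAL4-UAS reporter units expressing chimeric frog ER2–Gal4 protein; reporter mRNA measured 24 h after chemical dosing by RT-PCR, fluorescent labeling and capillary electrophoresis. Gain-of-signal fitted relative to DMSO baseline.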

Assay [8] concerns the target Peroxisome proliferator-activated receptor gamma (Homo sapiens) (UniProt P37231). Put plainly: ATG_hPPARg_XSP2: Attagene TRANS-FACTORIAL Multi-Species (XSP2) HepG2 Assay for human Peroxisome Proliferator-activated Receptor gamma (PPARg) (AID 2283829).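 Note: actives raise reporter mRNA above DMSO so AC50 reflects PPARg activation.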 Put shortly:
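Reporter transcripts were measured by RT-PCR, fluorescent labeling, HpaI digestion and capillary electrophoresis, relative to DMSO, 24 h post-dosing. Transiently transfected HepG2 expressed NR-Gal4 chimeras regulating GAL4-UAS reporters; medium contained 3 nM 6-alpha-fluorotestosterone plus 1.5 nM norgestrel.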

Assay [9] has as its target Nuclear receptor subfamily 1 group I member 2 (Mus musculus) (UniProt O54915). Put plainly: ATG_mPXR_XSP2: Attagene TRANS-FACTORIAL Multi-Species (XSP1) HepG2 Assay for mouse Pregnane X Receptor (PXR) (AID 2283831). Put shortly:
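Reporter transcripts measured after 24 h dosing by RT-PCR with 6-FAM labelling, HpaI digestion and capillary electrophoresis. Transiently transfected HepG2 with NR-Gal4 chimeras; increase over DMSO baseline scored.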

The target in assay [10] is zebrafish Thyroid Hormone Receptor alpha (TRa), thraa (gene 30670) (UniProt Q98867). Kind of assay: ATG_zfTRa_XSP2: Attagene TRANS-FACTORIAL Multi-Species (XSP1) HepG2 Assay for zebrafish Thyroid Hormone Receptor alpha (TRa) (AID 2283832).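 Note: actives raise zebrafish TRa-Gal4 reporter transcript above DMSO baseline.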 The procedure, abridged:
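Chimeric receptor-Gal4 activity was assessed in transfected human liver HepG2 cells 24 h after dosing, using reporter transcript levels detected by RT-PCR and capillary electrophoresis. DMSO served as baseline.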

Results filed as inconclusive are left out. The source made the active and inactive calls. Rule for the calls: active = hit-call score of the fitted dose curve at least 0.9, where 1 is the maximum; inconclusive = response in the unintended direction; inactive = score below 0.9.

Chain of chicken Estrogen Receptor (ERa), ESR1 (gene 396099) (P06212 whole entry, looked up, the tested form may be a part): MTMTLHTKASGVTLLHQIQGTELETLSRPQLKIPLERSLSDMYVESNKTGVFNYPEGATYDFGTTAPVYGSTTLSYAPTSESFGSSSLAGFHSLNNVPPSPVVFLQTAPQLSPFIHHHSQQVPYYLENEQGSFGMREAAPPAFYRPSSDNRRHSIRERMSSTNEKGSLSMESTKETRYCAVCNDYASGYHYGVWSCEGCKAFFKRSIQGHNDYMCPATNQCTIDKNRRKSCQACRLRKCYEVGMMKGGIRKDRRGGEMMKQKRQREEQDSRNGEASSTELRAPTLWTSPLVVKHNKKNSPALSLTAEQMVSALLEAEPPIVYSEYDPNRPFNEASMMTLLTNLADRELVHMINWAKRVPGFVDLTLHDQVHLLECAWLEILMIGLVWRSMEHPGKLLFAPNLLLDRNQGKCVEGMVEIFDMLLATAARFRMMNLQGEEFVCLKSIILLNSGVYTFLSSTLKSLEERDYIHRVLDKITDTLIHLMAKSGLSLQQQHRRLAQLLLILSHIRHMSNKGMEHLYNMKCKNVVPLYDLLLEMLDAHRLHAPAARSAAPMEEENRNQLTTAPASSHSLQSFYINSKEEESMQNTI
Chain of GAL4 Transcription Factor (Internal Marker), GAL4 (gene 855828) (P04386 whole entry, looked up, the tested form may be a part): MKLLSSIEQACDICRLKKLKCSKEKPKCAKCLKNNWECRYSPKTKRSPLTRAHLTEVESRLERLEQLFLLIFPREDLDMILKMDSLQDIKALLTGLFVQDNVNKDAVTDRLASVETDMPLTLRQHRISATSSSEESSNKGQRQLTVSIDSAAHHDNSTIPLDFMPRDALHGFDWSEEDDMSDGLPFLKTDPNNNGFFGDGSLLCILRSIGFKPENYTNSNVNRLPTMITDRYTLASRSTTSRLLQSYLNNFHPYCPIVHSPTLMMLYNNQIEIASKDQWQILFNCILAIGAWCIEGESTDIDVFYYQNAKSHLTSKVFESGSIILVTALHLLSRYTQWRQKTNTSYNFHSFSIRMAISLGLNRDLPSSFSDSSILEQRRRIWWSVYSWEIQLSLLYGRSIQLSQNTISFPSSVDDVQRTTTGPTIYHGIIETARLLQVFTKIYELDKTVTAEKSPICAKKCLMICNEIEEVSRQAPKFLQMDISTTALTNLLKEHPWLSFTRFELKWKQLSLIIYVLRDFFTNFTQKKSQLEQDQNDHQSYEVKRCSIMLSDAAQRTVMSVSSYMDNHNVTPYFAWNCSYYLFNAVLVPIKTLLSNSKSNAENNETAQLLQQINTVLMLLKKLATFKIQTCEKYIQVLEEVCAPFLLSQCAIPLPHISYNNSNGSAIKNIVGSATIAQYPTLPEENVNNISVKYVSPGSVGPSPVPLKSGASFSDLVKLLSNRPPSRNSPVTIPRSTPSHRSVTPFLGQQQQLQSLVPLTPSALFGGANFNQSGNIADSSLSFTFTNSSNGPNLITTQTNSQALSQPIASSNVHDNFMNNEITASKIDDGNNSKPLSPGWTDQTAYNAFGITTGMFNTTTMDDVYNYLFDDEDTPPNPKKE
Chain of Nuclear receptor subfamily 1 group I member 2 (Mus musculus) (O54915 whole entry, looked up, the tested form may be a part): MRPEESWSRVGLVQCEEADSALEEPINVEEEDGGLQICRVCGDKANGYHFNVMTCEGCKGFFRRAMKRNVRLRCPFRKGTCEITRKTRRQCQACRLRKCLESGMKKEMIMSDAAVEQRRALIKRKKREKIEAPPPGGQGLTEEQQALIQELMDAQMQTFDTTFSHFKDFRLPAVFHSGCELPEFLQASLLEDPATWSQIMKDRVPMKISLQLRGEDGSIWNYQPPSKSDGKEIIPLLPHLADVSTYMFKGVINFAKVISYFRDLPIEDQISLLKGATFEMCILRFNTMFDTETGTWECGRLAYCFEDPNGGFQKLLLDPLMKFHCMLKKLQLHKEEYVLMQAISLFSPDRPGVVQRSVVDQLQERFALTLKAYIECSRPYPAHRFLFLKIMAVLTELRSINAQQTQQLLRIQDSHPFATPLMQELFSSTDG
Chain of zebrafish Thyroid Hormone Receptor alpha (TRa), thraa (gene 30670) (Q98867 whole entry, looked up, the tested form may be a part): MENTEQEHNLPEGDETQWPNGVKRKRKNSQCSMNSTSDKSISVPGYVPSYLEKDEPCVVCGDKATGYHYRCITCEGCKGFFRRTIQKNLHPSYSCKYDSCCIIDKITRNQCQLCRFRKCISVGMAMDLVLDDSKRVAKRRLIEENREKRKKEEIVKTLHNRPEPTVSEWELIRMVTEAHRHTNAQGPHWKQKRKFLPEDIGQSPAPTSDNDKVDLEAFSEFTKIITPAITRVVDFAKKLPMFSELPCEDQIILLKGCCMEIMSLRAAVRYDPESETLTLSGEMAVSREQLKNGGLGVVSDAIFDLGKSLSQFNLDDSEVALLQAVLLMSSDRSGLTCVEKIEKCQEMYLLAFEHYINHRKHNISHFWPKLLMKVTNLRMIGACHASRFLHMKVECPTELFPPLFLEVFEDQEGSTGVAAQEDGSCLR
Chain of Estrogen receptor beta (Homo sapiens) (Q92731 whole entry, looked up, the tested form may be a part): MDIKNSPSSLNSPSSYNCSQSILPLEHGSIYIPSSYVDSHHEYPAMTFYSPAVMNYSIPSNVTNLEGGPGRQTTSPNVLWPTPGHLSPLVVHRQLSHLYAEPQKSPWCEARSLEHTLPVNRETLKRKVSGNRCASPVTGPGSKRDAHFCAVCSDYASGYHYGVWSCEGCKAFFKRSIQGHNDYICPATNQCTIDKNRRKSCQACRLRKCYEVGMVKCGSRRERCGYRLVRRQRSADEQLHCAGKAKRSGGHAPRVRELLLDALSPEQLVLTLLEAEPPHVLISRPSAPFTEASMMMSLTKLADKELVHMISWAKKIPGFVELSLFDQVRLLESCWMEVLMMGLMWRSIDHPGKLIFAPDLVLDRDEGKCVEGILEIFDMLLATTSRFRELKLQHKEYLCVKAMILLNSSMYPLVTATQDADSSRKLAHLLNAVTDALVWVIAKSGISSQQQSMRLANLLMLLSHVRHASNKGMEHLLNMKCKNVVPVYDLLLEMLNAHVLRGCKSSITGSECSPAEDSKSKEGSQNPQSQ
Chain of Peroxisome proliferator-activated receptor gamma (Homo sapiens) (P37231 whole entry, looked up, the tested form may be a part): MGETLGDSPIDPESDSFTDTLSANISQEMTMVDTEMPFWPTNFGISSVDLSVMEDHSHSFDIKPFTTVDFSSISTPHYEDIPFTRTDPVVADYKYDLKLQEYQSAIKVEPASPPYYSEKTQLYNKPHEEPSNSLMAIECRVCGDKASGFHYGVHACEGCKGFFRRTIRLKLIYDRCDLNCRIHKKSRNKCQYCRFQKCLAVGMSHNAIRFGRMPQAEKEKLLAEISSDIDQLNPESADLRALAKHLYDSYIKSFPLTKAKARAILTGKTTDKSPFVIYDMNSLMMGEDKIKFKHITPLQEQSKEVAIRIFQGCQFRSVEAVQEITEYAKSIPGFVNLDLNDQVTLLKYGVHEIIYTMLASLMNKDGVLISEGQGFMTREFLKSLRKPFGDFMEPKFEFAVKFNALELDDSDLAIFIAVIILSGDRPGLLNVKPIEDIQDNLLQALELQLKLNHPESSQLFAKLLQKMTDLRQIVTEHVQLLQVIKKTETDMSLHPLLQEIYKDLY

What is called AC50 is the midpoint of the concentration-response curve, whichever way the signal moves. Turning to `C[C@]12CC[C@@H]3c4ccc(O)cc4CC[C@H]3[C@@H]1C[C@@H](O)[C@@H]2O`, the AC50 in assay [1] was 10.2 nM (active); in assay [3], 72.5 nM (active); in [4], 100 nM (active); in assay [6] it was 30.8 nM (active). The outcome in [2], in [5], in assay [7], in assay [8], in assay [9] and in assay [10] was inactive.
